The list is not random: actives were taken first. Their share in the collection is about 6.7%.
Pf Dd2 growth = P. falciparum Dd2 growth inhibitors, primary screen, SYBR Green fluorescence, single dose replicates | 72 h; active compounds read low | activity change, % at 10 µM | hit rate 2.3% among 94,000; in the data active = activity change below about -80%
C diff growth = C. difficile growth inhibitors, primary screen, HTS. Clostridium difficile clinical isolate growth, OD600, 24 h; active compounds read low. growth activity, negative = inhibition, % at 16 µg/mL (by protocol). hit rate 0.25% among 86,000. AID 1259249, 2017;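 active = mean growth activity at or below -80% and every replicate also at or below -80%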
Tcruzi prolif = T. cruzi intracellular proliferation inhibitors, primary screen, cell-based, beta-gal Tulahuen parasites, NIH3T3 host, luminescence; T. cruzi beta-gal in NIH3T3, GalScreen luminescence, 90 h; inhibition, % at 8.34 µM; hit rate 5.9% among 77,000; AID 624255, 2012;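 active = mean inhibition above about 93%, with at least 55% of replicates each passing it, limit read from the data, passing the limit was not always enough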
Large screens that a line does not name were inactive; ! = repeats disagree.

C[C@@H]1CN([C@H](C)CO)C(=O)c2cc(/C=C/c3ccccc3)cnc2O[C@H]1CN(C)C(=O)Nc1ccc(C(F)(F)F)cc1	none (no result: Tcruzi prolif)
COc1ccc2c3c(n(C)c2c1)[C@H](CO)N(CC1CC1)CC31CCN(Cc2ccc(F)cc2)CC1	Pf Dd2 growth -85 (no result: Tcruzi prolif)
C[C@@H](O)C#Cc1ccc([C@@H]2[C@@H](CO)N3CCCCN(C(=O)c4cccc(F)c4)C[C@@H]23)cc1	none
C[C@@H]1CN([C@@H](C)CO)C(=O)c2cccc(NC(=O)NC3CCCCC3)c2O[C@@H]1CN(C)Cc1ccc(Cl)c(Cl)c1	none
COc1ccccc1C#Cc1cnc2c(c1)C(=O)N([C@@H](C)CO)C[C@H](C)[C@H](CN(C)C(=O)CC1CC1)O2	none
C[C@@H]1CN([C@H](C)CO)C(=O)c2cccc(NC(=O)Nc3ccc(C(F)(F)F)cc3)c2O[C@H]1CN(C)Cc1ccc2c(c1)OCO2	none (no result: C diff growth)
C[C@@H]1CN([C@@H](C)CO)C(=O)c2c(c3ccccc3n2C)-c2ccccc2CO[C@H]1CN(C)C(=O)Cc1ccccc1	Pf Dd2 growth -86
CCCNC(=O)C[C@@H]1CC[C@@H]2[C@@H](COc3ccc(NC(=O)CCC)cc3C(=O)N2C)O1	none
Cc1noc(C)c1S(=O)(=O)N(C)C[C@@H]1OCCCC[C@@H](C)Oc2ccc(NC(=O)Nc3ccccc3)cc2C(=O)N([C@H](C)CO)C[C@H]1C	Pf Dd2 growth -83 (no result: Tcruzi prolif)
O=C(C1CCC1)N1CC2(C1)[C@H](c1ccccc1)[C@H](CO)N2CC1CCCC1	none (no result: Tcruzi prolif)
C[C@@H]1CCCCO[C@@H](CN(C)S(=O)(=O)c2cn(C)cn2)[C@H](C)CN([C@H](C)CO)C(=O)c2cc(NC(=O)Nc3cccc4ccccc34)ccc2O1	none
C/C=C/c1ccc2c(c1)O[C@@H](CN(C)C(=O)Cc1ccncc1)[C@H](C)CN([C@H](C)CO)S2(=O)=O	Pf Dd2 growth -84.1
COCC(=O)N1[C@H](C#N)[C@@H](c2ccccc2-c2ccccc2)[C@H]1CO	Pf Dd2 growth -92.8 (no result: Tcruzi prolif)
C[C@@H]1CN([C@@H](C)CO)C(=O)c2cc(C#CC3CCCCC3)cnc2O[C@H]1CN(C)S(=O)(=O)c1cccc(F)c1	none (no result: Tcruzi prolif)
O=C(C[C@H]1C[C@H]2c3cc(NC(=O)CC4CC4)ccc3O[C@H]2[C@@H](CO)O1)NCC(F)(F)F	none
C[C@H](CO)N1C[C@H](C)[C@H](CN(C)Cc2ccc(Cl)c(Cl)c2)Oc2c(NC(=O)Nc3ccc(F)cc3)cccc2C1=O	none (no result: C diff growth)
Cc1ccc(S(=O)(=O)N(C)C[C@H]2OCCCC[C@@H](C)Oc3ccc(NC(=O)Nc4cccc5ccccc45)cc3C(=O)N([C@@H](C)CO)C[C@H]2C)cc1	none (no result: Tcruzi prolif)
Cc1noc(C)c1S(=O)(=O)N(C)C[C@@H]1OCCCC[C@H](C)Oc2ccc(NC(=O)Nc3ccccc3)cc2C(=O)N([C@H](C)CO)C[C@H]1C	Pf Dd2 growth -83.0 (no result: Tcruzi prolif)
CCCNC(=O)c1cc2c(c(-c3cccc(-c4cc5ccccc5o4)c3)n1)[C@H](CCO)N(C(=O)NC(C)C)C2	Pf Dd2 growth -93 (no result: Tcruzi prolif)
C[C@H]1CN([C@@H](C)CO)S(=O)(=O)c2ccc(C3=CCCCC3)cc2O[C@@H]1CN(C)C(=O)c1ccccc1	none
C[C@H]1CN([C@@H](C)CO)C(=O)Cc2cc(NC(=O)Cc3cn(C)c4ccccc34)ccc2O[C@H]1CN(C)Cc1ccc(C(F)(F)F)cc1	none
C[C@@H]1CN([C@@H](C)CO)C(=O)c2cc(NC(=O)Nc3ccc(C(F)(F)F)cc3)ccc2O[C@H]1CN(C)S(=O)(=O)c1ccc(Cl)cc1	none
C[C@H](CO)N1C[C@H](C)[C@@H](CN(C)Cc2ccncc2)Oc2cc(C#CC(C)(C)O)ccc2S1(=O)=O	none
C[C@@H]1CCCCO[C@H](CN(C)Cc2ccc(Cl)c(Cl)c2)[C@H](C)CN([C@@H](C)CO)C(=O)c2cc(NC(=O)Nc3ccccc3)ccc2O1	Pf Dd2 growth -85
O=C(NCC[C@@H]1CC[C@@H](NS(=O)(=O)c2ccc(F)cc2)[C@H](CO)O1)Nc1ccc(Cl)cc1	none (no result: C diff growth)
COc1ccc2c3c(n(C)c2c1)[C@@H](CO)N(Cc1ccccc1OC)CC31CCN(CC2CC2)CC1	Pf Dd2 growth -91 (no result: Tcruzi prolif)
COc1ccc(S(=O)(=O)Nc2ccc3c(c2)C(=O)N([C@H](C)CO)C[C@H](C)[C@H](CN(C)Cc2ccc(-c4ccccc4)cc2)O3)cc1	none
COc1ccc(S(=O)(=O)N(C)C[C@@H]2Oc3ccc(NS(=O)(=O)c4ccc(C)cc4)cc3CC(=O)N([C@H](C)CO)C[C@@H]2C)cc1	none

Screening results from PubChem.
